PMC5540273 (PLoS ONE, 2017)

Assays:
Details in all cases: concentration: 1 μM, replicates: in singlicate; n = 1
[1] = tested on: T1, RSK1(Kin.Dom.1-N-terminal)
T1 construct: gene RPS6KA1

[2] = tested on: T2, RSK1(Kin.Dom.2-C-terminal)
T2 construct: gene RPS6KA1

[3] = tested on: T3, RSK2(Kin.Dom.1-N-terminal)
T3 construct: gene RPS6KA3

[4] = tested on: T4, RSK2(Kin.Dom.2-C-terminal)
T4 construct: gene RPS6KA3

[5] = tested on: T5, RSK3(Kin.Dom.1-N-terminal)
T5 construct: gene RPS6KA2

[6] = tested on: T6, RSK3(Kin.Dom.2-C-terminal)
T6 construct: gene RPS6KA2

[7] = tested on: T7, RSK4(Kin.Dom.1-N-terminal)
T7 construct: gene RPS6KA6

[8] = tested on: T8, RSK4(Kin.Dom.2-C-terminal)
T8 construct: gene RPS6KA6

S6K1 = tested on: S6K1
SBK1 = tested on: SBK1
SGK2 = tested on: SGK2
SGK3 = tested on: SGK3
SGK = tested on: SGK
SIK2 = tested on: SIK2
SIK = tested on: SIK
SLK = tested on: SLK
SNARK = tested on: T9, SNARK
T9 construct: gene NUAK2

SNRK = tested on: SNRK
SRC = tested on: SRC
SRMS = tested on: SRMS
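Note: KINOMEscan kinase panel screen.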

With CCCNC(=O)Nc1ccc(Oc2ncnc3ccn(C)c23)cc1 the “%Inh” value [1] was 14%, the “%Inh” value [2] was 13% and the “%Inh” value [3] was 27%. For the same molecule, the “%Inh” value [4] was 0%, the “%Inh” value [5] was 0% and the “%Inh” value [6] was 5%. For the same molecule, the “%Inh” value [7] was 25%, the “%Inh” value [8] was 0% and the “%Inh” value (S6K1) was 0%. For the same molecule, the “%Inh” value (SBK1) was 20%, the “%Inh” value (SGK2) was 13% and the “%Inh” value (SGK3) was 0%. The “%Inh” value (SGK) was 1%, the “%Inh” value (SIK2) was 0% and the “%Inh” value (SIK) was 23%. The “%Inh” value (SLK) was 0%, the “%Inh” value (SNARK) was 0% and the “%Inh” value (SNRK) was 0%. For the same molecule, the “%Inh” value (SRC) was 0% and the “%Inh” value (SRMS) was 0%.
With COc1cccc(C2=C(N(C)c3ccccc3)C(=O)NC2=O)c1 [SB-334865] the “%Inh” value [1] was 0%, the “%Inh” value [2] was 0% and the “%Inh” value [3] was 0%. For the same molecule, the “%Inh” value [4] was 5%, the “%Inh” value [5] was 11% and the “%Inh” value [6] was 5%. For the same molecule, the “%Inh” value [7] was 0%, the “%Inh” value [8] was 19% and the “%Inh” value (S6K1) was 10%. The “%Inh” value (SBK1) was 0%, the “%Inh” value (SGK2) was 0% and the “%Inh” value (SGK3) was 3%. The “%Inh” value (SGK) was 0%, the “%Inh” value (SIK2) was 0% and the “%Inh” value (SIK) was 0%. For the same molecule, the “%Inh” value (SLK) was 13%, the “%Inh” value (SNARK) was 0% and the “%Inh” value (SNRK) was 0%. For the same molecule, the “%Inh” value (SRC) was 0% and the “%Inh” value (SRMS) was 0%.
In the case of CCn1c(-c2nonc2N)nc2ccccc21 [SB-693162/GW549034], the “%Inh” value [1] is reported as 6%, the “%Inh” value [2] is reported as 4% and the “%Inh” value [3] is reported as 41%. For the same molecule, the “%Inh” value [4] was 3%, the “%Inh” value [5] was 4% and the “%Inh” value [6] was 19%. For the same molecule, the “%Inh” value [7] was 48%, the “%Inh” value [8] was 15% and the “%Inh” value (S6K1) was 43%. For the same molecule, the “%Inh” value (SBK1) was 22%, the “%Inh” value (SGK2) was 12% and the “%Inh” value (SGK3) was 62%. For the same molecule, the “%Inh” value (SGK) was 12%, the “%Inh” value (SIK2) was 0% and the “%Inh” value (SIK) was 10%. The “%Inh” value (SLK) was 20%, the “%Inh” value (SNARK) was 51% and the “%Inh” value (SNRK) was 40%. For the same molecule, the “%Inh” value (SRC) was 0% and the “%Inh” value (SRMS) was 0%.
In the case of COc1cc2ncn(-c3cc(OCc4ccc(S(C)(=O)=O)cc4)c(C(N)=O)s3)c2cc1OC [GW869979], the “%Inh” value [1] is reported as 1%, the “%Inh” value [2] is reported as 0% and the “%Inh” value [3] is reported as 26%. For the same molecule, the “%Inh” value [4] was 0%, the “%Inh” value [5] was 0% and the “%Inh” value [6] was 7%. The “%Inh” value [7] was 27%, the “%Inh” value [8] was 6% and the “%Inh” value (S6K1) was 19%. The “%Inh” value (SBK1) was 37%, the “%Inh” value (SGK2) was 24% and the “%Inh” value (SGK3) was 5%. The “%Inh” value (SGK) was 40%, the “%Inh” value (SIK2) was 0% and the “%Inh” value (SIK) was 0%. The “%Inh” value (SLK) was 29%, the “%Inh” value (SNARK) was 15% and the “%Inh” value (SNRK) was 2%. For the same molecule, the “%Inh” value (SRC) was 11% and the “%Inh” value (SRMS) was 14%.
With Cc1cccc(-c2nc(Nc3ccc4c(cnn4C)c3)c3ccccc3n2)n1 [GW876731] the “%Inh” value [1] was 32%, the “%Inh” value [2] was 0% and the “%Inh” value [3] was 26%. The “%Inh” value [4] was 0%, the “%Inh” value [5] was 24% and the “%Inh” value [6] was 0%. The “%Inh” value [7] was 8%, the “%Inh” value [8] was 0% and the “%Inh” value (S6K1) was 0%. For the same molecule, the “%Inh” value (SBK1) was 10%, the “%Inh” value (SGK2) was 37% and the “%Inh” value (SGK3) was 3%. The “%Inh” value (SGK) was 0%, the “%Inh” value (SIK2) was 0% and the “%Inh” value (SIK) was 0%. For the same molecule, the “%Inh” value (SLK) was 2%, the “%Inh” value (SNARK) was 21% and the “%Inh” value (SNRK) was 0%. The “%Inh” value (SRC) was 11% and the “%Inh” value (SRMS) was 0%.
